Test results: PubChem BioAssay (NCATS)
Results filed as inconclusive are left out. Calls of active or inactive are those of the source. Calls follow the shape of the dose curve; as a rule, active = well fitted cell-killing curve with a large enough effect; inconclusive = small, poorly fitted or top-dose-only effect, or effect the other way; inactive = flat fitted curve, though single readings scatter. Where a SMILES comes first, the peptide text is derived from it. [ ]: non-standard residue; d: D form. pGlu = O=C1CC[C@@H](C(=O)O)N1; Thz = O=C(O)[C@@H]1CSCN1

The molecules below were run on PA-1 (assay: Primary qHTS to identify gynecologic anti-cancer compounds using libraries of approved drugs and bioactive compounds (AID 1345084; also: nearly all actives have a fitted effect of over 55% in size)). Conditions: Gynecologic cancer cell panel viability, ATPlite luminescence, 48 h; series mostly up to 57.5 µM; activity change, negative = cytotoxicity: at the top concentration.
How it was run: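 Cells, 1,000 per well, plated 16 h, then exposed 48 h at 37 C to compounds. Viability by ATPlite luminescence after 15 min at room temperature.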
% is scaled to controls: 0 for no effect and ±100 for the full control effect; potency is read from the fitted curve at half-maximal effect.

SMILES | activity change, negative = cytotoxicity | Potency
O=Cc1ccc(O)c(O)c1O | -9.43% (inactive) | –
CN1[C@@H]2CC[C@H]1CC(OC(=O)C(CO)c1ccccc1)C2 (stereo partly specified) | 40% (inactive) | –
O=C(O)c1cc(O)c(O)c(O)c1 | 18.5% (inactive) | –
Cc1[nH]cnc1CN1CCc2c(c3ccccc3n2C)C1=O | -5.24% (inactive) | –
O=C(O)CC1CC(c2ccccc2)=NO1 (stereo unspecified) | -0.664% [at 25.3 µM] (inactive) | –
CN(CCCOc1ccc(Cc2ccccc2)cc1)CCC(=O)O | -10.6% (inactive) | –
COC(=O)C1=C(C)NC(C)=C(C(=O)OCC(C)C)C1c1ccccc1[N+](=O)[O-] (stereo unspecified) | -2.79% (inactive) | –
O=C(O)[C@H](CC(=O)N1C[C@H]2CCCC[C@H]2C1)Cc1ccccc1 | -11.4% (inactive) | –
NC(=O)C(c1ccccc1)(c1ccccc1)[C@@H]1CCN(CCc2ccc3c(c2)CCO3)C1 | -13.7% (inactive) | –
CCN(CC)CCCCNc1ncc2cc(-c3c(Cl)cccc3Cl)c(NC(=O)NC(C)(C)C)nc2n1 | – | 631 nM (active)
Nc1ccc(O)c([N+](=O)[O-])c1 | 2.12% [at 116 µM] (inactive) | –
O=C(Nc1ccc2c(c1)CCN(Cc1ncn[nH]1)C2)c1ccccc1-c1ccc(C(F)(F)F)cc1 | 0.628% (inactive) | –
Nc1ccc([N+](=O)[O-])cc1O | – | 4470 nM (active)
CC(=O)O[C@H]1C[C@@]2(C)[C@@H](C[C@@H](O)[C@H]3[C@@]4(C)CC[C@@H](O)[C@@H](C)[C@@H]4CC[C@@]32C)/C1=C(\CCC=C(C)C)C(=O)O | 0.201% (inactive) | –
COc1cc(CNC(=O)CCCC/C=C/C(C)C)ccc1O | -1.79% (inactive) | –
Fc1ccc2[nH]c(CN3CCN(c4ccccn4)CC3)cc2c1 | 12.4% (inactive) | –

SMILES | activity change, negative = cytotoxicity | Potency
O=C(Nc1ccc2[nH]ncc2c1)C1CCC1 | -2.78% (inactive) | –
O=[N+]([O-])c1ccc(CNc2nc(NCc3cccc(C(F)(F)F)c3)nc3nc[nH]c23)cc1 | 19.6% (inactive) | –
O=C(O)/C=C\C(=O)O | 13.5% (inactive) | –
CCCCN(CC)c1nc(C)nc2c1c(C)cn2-c1c(C)cc(C)cc1C | 1.27% (inactive) | –
CC(C(=O)O)c1ccc(C(=O)c2ccccc2)s1 (stereo unspecified) | 3.99% (inactive) | –
O=C1CN(/N=C/c2ccc([N+](=O)[O-])o2)C(=O)N1 | -29.5% (inactive) | –
CCCSc1ccc2nc(NC(=O)OC)[nH]c2c1 | – | 1580 nM (active)
CC1(C)[C@@H](O[C@H]2O[C@H](C(=O)O)[C@@H](O)[C@H](O)[C@H]2O[C@@H]2O[C@H](C(=O)O)[C@@H](O)[C@H](O)[C@H]2O)CC[C@]2(C)[C@H]3C(=O)C=C4[C@@H]5C[C@@](C)(C(=O)O)CC[C@]5(C)CC[C@@]4(C)[C@]3(C)CC[C@@H]12 | 6.2% [at 25.3 µM] (inactive) | –
COc1ccc(/C=C/C(=O)Nc2ccccc2C(=O)O)cc1OC | -10.9% (inactive) | –
CC(C(=O)O)c1ccc(C(=O)c2cccs2)cc1 (stereo unspecified) | 1.15% (inactive) | –
Nc1nc2ccc([N+](=O)[O-])cc2s1 | -4.44% [at 116 µM] (inactive) | –
O=C1CC[C@@H](C(=O)N2CSC[C@H]2C(=O)O)N1 ([pGlu]-[Thz]-OH) | 7.32% (inactive) | –
CC1(C)S[C@@H]2[C@H](NC(=O)[C@H](N)c3ccccc3)C(=O)N2[C@H]1C(=O)O | 23.7% (inactive) | –
COC(=O)Nc1nc2ccc(C(=O)C3CC3)cc2[nH]1 | – | 1120 nM (active)
S=c1[nH]c2ccccc2s1 | 0.829% [at 116 µM] (inactive) | –
